# Test results reported in publication PMC7862700, “An all-to-all approach to the identification of sequence-specific readers for epigenetic DNA modifications on cytosine”.
# Molecular target: SPI1 (Homo sapiens, UniProt P17947 1-270)
# Test: DAPPL (digital affinity profiling via proximity ligation, sequencing); 10 mM Tris-HCl pH 7.5, 50 mM NaCl, 1 mM DTT, 4% glycerol, room temperature, 30 min; GST-TFs on glutathione beads, 16-mer random dsDNA library, 0.1% formaldehyde crosslink after washing; high values mean tight binding
# Conditions: protein: recombinant; tags: N-terminal GST; dsDNA, one strand shown
# In short: (§1)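 The binding signal reported is, for every hexamer, its read frequency for a factor over its read frequency for the tag-only sample. Reads came from pools of yeast-expressed, GST-fused human transcription factors on glutathione beads, barcoded with DNA and mixed with that sample, which were incubated with 200 nmole of a random double-stranded 16-mer DNA library in Tris/NaCl/DTT/glycerol buffer at room temperature for 30 min. After washing, the pools were crosslinked with 0.1% formaldehyde, proximity-ligated with BsaI/T4 ligase for 1 h at 37 °C, PCR-amplified and sequenced on an Illumina NextSeq500.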
row,Sequence,binding signal
1,AGCGGA,"1.26 fold enrichment (6-mer frequency, TF over GST control)"
2,AGTGAT,"1.06 fold enrichment (6-mer frequency, TF over GST control)"
3,AGAGGA,"1.22 fold enrichment (6-mer frequency, TF over GST control)"
4,TGAGGA,"1.07 fold enrichment (6-mer frequency, TF over GST control)"
5,GGGGAA,"1.21 fold enrichment (6-mer frequency, TF over GST control)"
6,AGTGAA,"1.26 fold enrichment (6-mer frequency, TF over GST control)"
7,GGGAAG,"1.51 fold enrichment (6-mer frequency, TF over GST control)"
8,AGTGGA,"1.08 fold enrichment (6-mer frequency, TF over GST control)"
9,AGTGCG,"1.14 fold enrichment (6-mer frequency, TF over GST control)"
10,GAGGAA,"1.64 fold enrichment (6-mer frequency, TF over GST control)"
11,AAAGAG,"1.45 fold enrichment (6-mer frequency, TF over GST control)"
12,GTGTGC,"1.01 fold enrichment (6-mer frequency, TF over GST control)"
13,AAGAGG,"1.56 fold enrichment (6-mer frequency, TF over GST control)"
14,TAGGGA,"1.05 fold enrichment (6-mer frequency, TF over GST control)"

# Molecular target: SPIB (Homo sapiens, UniProt Q01892 1-262)
# Test: as above
# Conditions: protein: recombinant; tags: N-terminal GST; dsDNA, one strand shown
# In short: as §1
# Chain of SPIB (Q01892 whole entry): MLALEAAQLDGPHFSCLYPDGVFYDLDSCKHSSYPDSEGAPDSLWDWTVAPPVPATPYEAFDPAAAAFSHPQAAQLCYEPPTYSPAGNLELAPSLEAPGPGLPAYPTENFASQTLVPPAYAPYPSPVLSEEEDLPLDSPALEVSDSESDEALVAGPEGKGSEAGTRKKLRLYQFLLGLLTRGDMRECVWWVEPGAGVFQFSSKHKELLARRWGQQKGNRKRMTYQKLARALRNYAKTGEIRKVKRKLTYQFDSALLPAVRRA
row,Sequence,binding signal
1,TCGCAG,"1.04 fold enrichment (6-mer frequency, TF over GST control)"
2,GTGGTG,"1.02 fold enrichment (6-mer frequency, TF over GST control)"
3,AGCGTA,"1.02 fold enrichment (6-mer frequency, TF over GST control)"
4,CGCTGA,"1.01 fold enrichment (6-mer frequency, TF over GST control)"

# Molecular target: T1, ELK3 (Homo sapiens, UniProt P41970 1-407)
# T1 sequence: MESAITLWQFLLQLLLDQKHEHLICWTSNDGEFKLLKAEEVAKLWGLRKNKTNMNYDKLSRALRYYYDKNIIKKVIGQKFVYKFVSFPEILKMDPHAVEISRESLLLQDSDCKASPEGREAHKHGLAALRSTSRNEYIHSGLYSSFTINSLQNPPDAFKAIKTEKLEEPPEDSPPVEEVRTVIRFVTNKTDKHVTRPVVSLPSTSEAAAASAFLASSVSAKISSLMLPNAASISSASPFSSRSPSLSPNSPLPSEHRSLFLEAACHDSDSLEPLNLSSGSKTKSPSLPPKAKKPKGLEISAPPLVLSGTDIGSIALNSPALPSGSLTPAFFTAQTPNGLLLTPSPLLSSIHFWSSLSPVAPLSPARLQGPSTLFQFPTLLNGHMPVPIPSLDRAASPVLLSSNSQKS
# Test: as above
# Conditions: protein: recombinant; tags: N-terminal GST; dsDNA, one strand shown
# In short: as §1
row,Sequence,binding signal
1,GCCACG,"1.03 fold enrichment (6-mer frequency, TF over GST control)"
2,AAACGT,"1.06 fold enrichment (6-mer frequency, TF over GST control)"
3,CCGTAG,"1.02 fold enrichment (6-mer frequency, TF over GST control)"
4,CGGAAT,"1.01 fold enrichment (6-mer frequency, TF over GST control)"
5,CGAGCG,"1.01 fold enrichment (6-mer frequency, TF over GST control)"

# Molecular target: T2, FEV (Homo sapiens, UniProt Q99581 1-238)
# T2 sequence: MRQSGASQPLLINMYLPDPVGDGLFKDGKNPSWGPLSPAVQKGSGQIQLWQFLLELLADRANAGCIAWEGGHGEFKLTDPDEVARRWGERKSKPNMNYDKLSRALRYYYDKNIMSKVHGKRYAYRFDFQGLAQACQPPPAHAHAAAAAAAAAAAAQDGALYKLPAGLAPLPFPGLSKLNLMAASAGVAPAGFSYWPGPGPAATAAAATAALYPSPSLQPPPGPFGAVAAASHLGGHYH
# Test: as above
# Conditions: protein: recombinant; tags: N-terminal GST; dsDNA, one strand shown
# In short: as §1
row,Sequence,binding signal
1,CGGCCG,"1.03 fold enrichment (6-mer frequency, TF over GST control)"
2,CGGACA,"1 fold enrichment (6-mer frequency, TF over GST control)"
3,GGACCG,"1.12 fold enrichment (6-mer frequency, TF over GST control)"

# Molecular target: T3, ETV7 (Homo sapiens, UniProt Q9Y603 1-341)
# T3 sequence: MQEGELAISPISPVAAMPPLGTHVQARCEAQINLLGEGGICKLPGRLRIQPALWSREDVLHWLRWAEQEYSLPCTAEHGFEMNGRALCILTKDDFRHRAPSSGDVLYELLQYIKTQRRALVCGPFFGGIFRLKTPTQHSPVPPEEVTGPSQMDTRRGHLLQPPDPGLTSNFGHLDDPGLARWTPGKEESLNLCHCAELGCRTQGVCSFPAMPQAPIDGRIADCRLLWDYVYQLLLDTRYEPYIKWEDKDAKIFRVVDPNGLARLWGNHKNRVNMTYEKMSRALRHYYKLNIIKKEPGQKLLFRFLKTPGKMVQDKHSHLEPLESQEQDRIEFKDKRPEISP
# Test: as above
# Conditions: protein: recombinant; tags: N-terminal GST; dsDNA, one strand shown
# In short: as §1
row,Sequence,binding signal
1,GGGTAC,"1 fold enrichment (6-mer frequency, TF over GST control)"
2,AAAGTG,"1.04 fold enrichment (6-mer frequency, TF over GST control)"
3,GCCACG,"1.03 fold enrichment (6-mer frequency, TF over GST control)"
4,CAGCGA,"1.01 fold enrichment (6-mer frequency, TF over GST control)"
5,ACGGGT,"1.01 fold enrichment (6-mer frequency, TF over GST control)"
6,GCGCGG,"1.01 fold enrichment (6-mer frequency, TF over GST control)"
7,GTGGTG,"1 fold enrichment (6-mer frequency, TF over GST control)"
8,CACGGT,"1 fold enrichment (6-mer frequency, TF over GST control)"

# Molecular target: T4, ELF5 (Homo sapiens, UniProt Q9UKW6-2 1-255)
# T4 sequence: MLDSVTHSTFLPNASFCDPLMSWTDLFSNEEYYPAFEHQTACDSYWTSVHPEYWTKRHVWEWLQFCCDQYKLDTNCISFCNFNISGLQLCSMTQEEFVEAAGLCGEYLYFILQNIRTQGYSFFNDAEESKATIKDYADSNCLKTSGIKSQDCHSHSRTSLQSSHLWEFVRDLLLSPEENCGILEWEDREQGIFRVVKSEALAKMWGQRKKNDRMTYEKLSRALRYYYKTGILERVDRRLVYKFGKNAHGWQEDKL
# Test: as above
# Conditions: protein: recombinant; tags: N-terminal GST; dsDNA, one strand shown
# In short: as §1
row,Sequence,binding signal
1,CAAGGA,"1.03 fold enrichment (6-mer frequency, TF over GST control)"
2,TCCAGG,"1.01 fold enrichment (6-mer frequency, TF over GST control)"
3,GGGATG,"1.01 fold enrichment (6-mer frequency, TF over GST control)"
4,AGTAGT,"1.07 fold enrichment (6-mer frequency, TF over GST control)"
5,GGGAAG,"1.24 fold enrichment (6-mer frequency, TF over GST control)"
6,AGCAGG,"1.02 fold enrichment (6-mer frequency, TF over GST control)"
7,GAGGAA,"1.11 fold enrichment (6-mer frequency, TF over GST control)"
8,CGGGAA,"1.06 fold enrichment (6-mer frequency, TF over GST control)"
9,GGAAGG,"1 fold enrichment (6-mer frequency, TF over GST control)"
